Screening results deposited in PubChem by several laboratories.
In the library only some 4% were active in any assay of this set; here they are far more common.
MazF activator = activators of E. coli MazEF toxin-antitoxin RNase, primary screen, biochemical, fluorescence, uHTS. Endoribonuclease toxin MazF (Escherichia coli (strain K12)), P0AE70. FAM/BHQ RNA-DNA oligo cleavage fluorescence, 5 h. activation, % at 20 µM. actives 0.32% (n = 350,000). AID 504720, 2011; in the data active means activation above about 50%
DUSP3 inh = VHR1 phosphatase inhibitors, primary screen, biochemical, absorbance, uHTS | Dual specificity protein phosphatase 3 (Homo sapiens), P51452 | recombinant VHR phosphatase, pNPP absorbance | inhibition, % at 13.3 µM | actives 0.52% (n = 290,000) | AID 1654, 2009; in the data active means inhibition above about 50%
Bead autofluor = compound fluorescence in toxin protease inhibitor counterscreen. compound autofluorescence counterscreen, microsphere flow cytometry; active compounds read high. fluorescence intensity (concentration not given with the values). actives 3.1% (n = 360,000). AID 624483; in the data active means fluorescence intensity above about 16000; inconclusive means no clear call, values can overlap the other calls
BoNT A protease = BoNT/A light chain protease inhibitors, primary screen, biochemical, flow cytometry, MLPCN library | Botulinum neurotoxin type A light chain protease (Clostridium botulinum A str. ATCC 3502) | multiplex microsphere protease substrate cleavage | inhibition, % at 10 µM | actives 0.17% (n = 360,000) | AID 588499, 2011
Anthrax LF inh2 = Bacillus anthracis LF protease inhibitors, primary screen, biochemical, multiplex microsphere, MLPCN library; Lethal factor (Bacillus anthracis), P15917; multiplex microsphere protease cleavage assay; inhibition, % at 10 µM; actives 0.12% (n = 360,000); AID 588501, 2011
BoNT-F LC inh = BoNT/F light chain protease inhibitors, primary screen, biochemical, flow cytometry, MLPCN library. Botulinum neurotoxin type F light chain protease (Clostridium botulinum). Multiplex microsphere protease cleavage assay. inhibition, % at 10 µM. actives 0.22% (n = 360,000). AID 588497, 2011; in the data active means inhibition above about 35%, passing the limit was not always enough; inconclusive means no clear call, values can overlap the other calls
Large screens that a line does not name were inactive. Unless noted, no stated cut-off is given here; in the data, active means inhibition above about 30%; inconclusive means no clear call, values can overlap the other calls; inactive means below that.

CCOCCCn1c(=S)[nH]c2cc(C(=O)N3CCOCC3)ccc2c1=O	Bead autofluor 17022
COc1ccc(CCn2c(=N)c(S(=O)(=O)c3ccc(Cl)cc3)cc3c(=O)n4ccccc4nc32)cc1	Bead autofluor 21901
CCOc1ccc(Cn2c3ccc(OC)cc3c3nc4ccccc4nc32)cc1OC	none
Cc1ccc(CNC(=O)C2CCN(c3nn4c(=O)cc(C)nc4s3)CC2)cc1	none
O=C(CSCc1ccc([N+](=O)[O-])cc1)N/N=C/c1cccnc1	none
O=S(=O)(c1cccc(S(=O)(=O)N2CCC(Cc3ccccc3)CC2)c1)N1CCOCC1	none
CN(C1CCCCC1)C(CNS(=O)(=O)c1ccccc1)c1ccccc1 (stereo not given)	DUSP3 inh 53
CCc1ccc(NC(=O)c2cc(-c3ccco3)on2)cc1	Bead autofluor 24283
COCCN(CC(=O)NCC1CCCO1)C(=O)CCC(=O)Nc1cc(C)on1 (stereo not given)	none
CC(CN1CCOCC1)OC(=O)c1ccc2c(c1)OCCO2 (stereo not given)	none
CCOC(=O)c1ccc(NS(=O)(=O)c2cc(-c3nnnn3CC)ccc2OC)cc1	Bead autofluor 19076, BoNT A protease inconclusive
O=C(NC1CCCCC1)C1(c2ccccc2)CC1(Cl)Cl (stereo not given)	none
CCC(C)c1ccccc1NC(=O)c1cccnc1 (stereo not given)	Bead autofluor 23335
CN(CCc1ccccn1)C(=O)Nc1ccc(Cl)cc1	Bead autofluor 17188
CCN(CC)C(=O)Cn1cc(C=C2C(=O)N(C)C(=O)N(C)C2=O)c2ccccc21	none (no result: DUSP3 inh)
CCn1c(SCC(=O)c2ccc3c(c2)Cc2ccccc2-3)nnc1-c1ccc(N)cc1	Bead autofluor 23475
COC(=O)c1cc(NC(=O)c2ccccc2)c(=O)oc1/C=C/Nc1ccc(Oc2ccccc2)cc1	Bead autofluor 97551, BoNT A protease 43, BoNT-F LC inh 54
CCOC(=O)c1cccc(NC(=O)c2ccco2)c1	Bead autofluor 23498, BoNT A protease inconclusive
CCN1CCN(C(=O)c2ccccc2N(Cc2ccccc2)S(C)(=O)=O)CC1	Bead autofluor 21470
O=C(NCc1cccc(F)c1)c1cccc2c1C(=O)c1ccc(N3CCC(Cc4ccccc4)CC3)cc1S2(=O)=O	none (no result: DUSP3 inh)
COC(=O)c1nc(NC(=O)c2ccccc2Cl)n[nH]1	Bead autofluor 22352
Cc1ccc(-c2cnc(N)n2C)cc1C	Bead autofluor 23519
CCCC(C(=O)NCc1ccccc1)N(C(=O)Cn1nnc(-c2cccs2)n1)c1ccc2c(c1)OCCO2 (stereo not given)	none
CN(C)C1(CNC(=O)Cc2ccccc2F)CCCCC1	none
COc1cccc(S(=O)(=O)NCc2ccc(C(=O)N3CCN(c4ccccc4)CC3)cc2)c1	none
Cc1ccc(C(=O)C(OC(=O)COc2ccccc2C)c2ccccc2)cc1 (stereo not given)	Bead autofluor 17155
O=C(NC(=S)N(CCO)Cc1ccccc1)c1ccc(S(=O)(=O)N2CCCC2)cc1	none
Cc1cc(=O)oc2cc(OCC3CC(c4ccc(N(C)C)cc4)=NO3)ccc12 (stereo not given)	none
CC1(c2ccc(Cl)cc2)NC(=O)N(CC(=O)NCc2cccs2)C1=O (stereo not given)	none
CC(C)(C)OC(=O)N1CCC(C(=O)N2CCC[C@H]2C(=O)O)CC1	Bead autofluor 20337
Cc1[nH]n(-c2ccccc2)c(=O)c1N=Nc1cccc([N+](=O)[O-])c1	BoNT-F LC inh 42
S=c1[nH]nc(Cc2ccccc2)n1-c1ccc(Cl)cc1	none
O=C(CSc1nnc(SCC(=O)NCc2ccc3c(c2)OCO3)s1)NCc1ccc2c(c1)OCO2	none
COc1ccc(NC(=O)CSc2nc(=O)n(CCN3CCOCC3)c3c2CCC3)cc1	none (no result: DUSP3 inh, Bead autofluor, BoNT A protease, Anthrax LF inh2, BoNT-F LC inh)
N#CC(c1ccc(Cl)cc1)N1CCOCC1 (stereo not given)	none
O=C(Nc1ccn(Cc2c(F)c(F)cc(F)c2F)n1)c1ccc(COc2ccc(Cl)cc2Cl)o1	none
CC(C)c1ccccc1NC(=O)c1cccnc1	none
CCN(CC)C(=O)N1CCN(C(=O)N2CCOCC2)CC1	none
CCCC(=O)Nc1nc2n(n1)C(c1ccccc1)CC(=O)N2 (stereo not given)	Bead autofluor 17011
Cc1ccsc1/C=c1\sc2ncnn2c1=O	Bead autofluor 20527
